Not all results are given here. The hit rate among all sequences tested is not known here.
B1: il2ra_site1_2b5i_normal_mot_2cbe48e66a1f39b3fed734b245ab0a04_0001_000000015_0001_17_31_H_._HHH_b2_00019_0001_0000500012_0000001_0_af2pred_dldesign_0_af2pred (protein)
chain: SSSSSSDAEAEVERLLEEARKVNPEEAEKLLFKALVVAWAAKDPALVARVEAEAKRLLSSSSSSS
B2: il2ra_site2_3nfp_sap_25_mot_HHH_b2_07498_000000293_0001_1_14_H_._HHH_b1_01574_0001_0000100004_0000001_0_0001_af2pred_0001_1_af2pred_swapped (protein)
chain: SSSSSDEELLEEAKRLLEEGNLEEAFRVLAEAASEAIELGDEELAHEIAALAIEVAEKLGSSSSS
B3: il2ra_site1_1z92_sap_9_mot_HHH_b1_04604_af2_000000029_0001_42_56_H_._3020bb65e3c0c4c1750efda2a61ed53f_0001_1_af2_0001_0000300015_0000001_0_0001 (protein)
chain: SEEYLEEQLRRKLELGNIEDAARALFKFIAAAAGDPEQAEEFLEELLKRAGVPPEVIEKILEEAK
B4: il2ra_site1_2b5i_normal_mot_HHH_b2_00231_000000175_0001_20_36_H_._HHH_b2_07547_0001_0000100002_0000001_0_af2pred_0001_af2pred (protein)
chain: SSSSDVWELYLRASRLFLRGNPEEAERLLEEAIELAERLGDPEIAKQLEEMLRHVRRSLSSSSSS
B5: il2ra_site2_3nfp_sap_20_mot_ce0e691d864d74cc0dee145e42b7b696_0001_1_af2_000000051_0001_34_49_H_._HHH_b1_03816_af2_0001_0000500031_0000001_0_0001 (protein)
chain: SSSSSDEEKLEEARELYEEGNPEEARKILLHLVSEAEEKGDRELLFRIMALANEVAAALISSSSS
B6: il2ra_site2_3nfp_normal_mot_HHH_b1_05918_af2_000000127_0001_23_40_H_._HHH_b1_07797_0001_0000400047_0000001_0 (protein)
chain: SSSSSEAEEYLRAALLLAELALREGDEENARRSLELAIQLAEHKGNPELLEELEELLEEINSSSS
B7: il2ra_site1_3nfp_sap_8_mot_119b7766384adbe86006a62bce89dba1_0001_af2_000000092_0001_18_32_H_._HHH_b2_02632_0001_0000300007_0000001_0_0001 (protein)
chain: SSSSDARELLFEAAEILDELAERGDHEELKRFAEEVIEELEELGNRQAARMIRWLVERALSSSSS
B8: il2ra_site2_3nfp_sap_22_mot_HHH_b2_08245_000000023_0001_41_55_H_._HHH_b2_07283_0001_0000300027_0000001_0_0001 (protein)
chain: SSSSDVEERIEELLKEIEELLEKGDPEEAERLLLEVALLAWETGDFEAFAAVTRLLERVQSSSSS
B9: il2ra_site1_2b5i_sap_18_mot_89dc1dc23437faef961419e82e151d9c_0001_af2_000000202_0001_15_32_H_._9f08b0091ee0dae2b2d48aa630d4ec63_0001_1_0001_0000400022_0000001_0 … (protein)
chain: SSSSSIEELLEAMLELAEELIENGNPEEARAILLLARRAARAHGNPEYVKELERLLRELLSSSSS
B10: il2ra_site2_3nfp_normal_mot_HHH_b1_05158_000000192_0001_1_17_H_._HHH_b1_05195_0001_0000600013_0000001_0_af2pred_0001_af2pred (protein)
chain: SSSSSSDSELTFLLILLEALLEEVDDPEIRELLEEALEELREKKDPEIARKVLKEASEYLSSSSS
B11: il2ra_site2_3nfp_sap_26_mot_HHH_b1_00015_000000185_0001_19_35_H_._HHH_b2_06138_0001_0000600047_0000001_0_0001_af2pred_0001_af2pred (protein)
chain: SSSSSSDEEEEVEKLLEEAKHIEDEFELYAVLADAARIAFELKDEELRRLVKEVRHELSSSSSSS
B12: il2ra_site1_1z92_normal_mot_HHH_b1_08597_af2_000000202_0001_42_56_H_._6e12af4a48b4634929ba45889b8be782_0001_0001_0000600034_0000001_0 (protein)
chain: NVEWAIENLERLARLQGNPEVERVLRRVLELLKKNEEEAEEFLEELVRELGDKLLRLLLRMLKTA
B13: il2ra_site1_1z92_sap_14_mot_1581cc1c700002558836ca695aafbf97_0001_1_af2_000000099_0001_17_32_H_._d5167a162c519d043ddc16d89768c28c_0001_1_0001_0000100008_0000001 … (protein)
chain: SLEEEIERALKEAGVPPEEIEAIKRDIRRTQEFGIPPRSIALAVLRALKSHDEELAERVEELLRK
B14: il2ra_site1_1z92_normal_mot_HHH_b2_05238_af2_000000252_0001_38_55_H_._HHH_b1_01495_af2_0002_0000300012_0000001_0_af2pred_0001_af2pred_1 (protein)
chain: SSSSSKEESLELAERAARRAIEAGNERSARRLLKFVIEAAEELGNEELLEELEELLERLESSSSS
B15: il2ra_site2_2erj_sap_29_mot_dcd9809507f71d420582ead1f1e1bbb3_0001_000000226_0001_37_50_H_._HHH_b1_02896_af2_0001_0000500038_0000001_0_0001 (protein)
chain: SSSSSSLHELYELANRLMHALSNGDEELLEELLEELEELAKELQSDTAREIVENIRRRLSSSSSS
B16: il2ra_site1_1z92_sap_17_mot_c66c727fe7b11027095aa3ef302aaf37_0001_000000167_0001_38_52_H_._665b9007e6d0b9979c9b0c82f83b8fcc_0001_0001_0000200023_0000001_0_0001 (protein)
chain: SSSSDSRERIEELAEFLARDIKMTGNPWARRLLELLLEKAEKLGDEELREIIEQLLEELRSSSSS
B17: il2ra_site1_3nfp_sap_16_mot_HHH_b1_00461_af2_000000238_0001_1_17_H_._HHH_b2_08025_0001_0000300024_0000001_0_0001_af2pred_0001_af2pred_swapped (protein)
chain: SSSSSRILRFLEELARKAFERNDKKQLEAILKLIRKAAKQFKDEEVEELLELVEELLKKLSSSSS
B18: il2ra_site2_2erj_normal_mot_HHH_b1_05204_000000269_0001_1_15_H_._HHH_b1_00954_0001_0000200014_0000001_0_1_af2pred_0001_af2pred (protein)
chain: SSSSDLEEELRRLLEELEELVKEGDEKKFMEVALRVAKLVIENNDEEAAKLLLRLLRELRSSSSS

Each binder was assayed against il2ra, P01589 (assay: yeast display titration).
Sequence of il2ra, P01589 (P01589 whole entry): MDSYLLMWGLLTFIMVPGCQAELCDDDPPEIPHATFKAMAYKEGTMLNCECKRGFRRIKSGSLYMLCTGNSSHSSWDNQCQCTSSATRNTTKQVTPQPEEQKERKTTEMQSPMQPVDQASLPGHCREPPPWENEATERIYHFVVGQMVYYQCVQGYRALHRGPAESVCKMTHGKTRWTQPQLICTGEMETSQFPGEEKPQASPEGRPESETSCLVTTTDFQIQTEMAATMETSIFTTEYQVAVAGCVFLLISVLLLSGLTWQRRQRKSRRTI

Apparent Kd, inactive:
B1 no binding seen
B2 no binding seen
B3 no binding seen
B4 no binding seen
B5 no binding seen
B6 no binding seen
B7 no binding seen
B8 no binding seen
B9 no binding seen
B10 no binding seen
B11 no binding seen
B12 > 311 nM
B13 no binding seen
B14 no binding seen
B15 no binding seen
B16 no binding seen
B17 no binding seen
B18 no binding seen

Source: publication PMC10163288
